Measured values: PubChem BioAssay (NCI)
Compounds without any hit were thinned out: in the full panel of roughly 83,000, 20% have a hit.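 Values shown are percent growth following 48 h exposure of cells in 96-well plates to a single concentration of compound; below 10 was considered active.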 Unmarked numbers belong to inactive results. Active and inactive are the calls of the source.

Assays:
Test in all cases: NCI-60 one-dose screen, 48 h (100 = growth as untreated, 0 = no growth, -100 = all killed)
Conditions in all cases: 10 µM unless noted
NCI-H23 lung = tested on: NCI-H23 lung
NCI-H226 lung = tested on: NCI-H226 lung
NCI-H322M lung = tested on: NCI-H322M lung
HOP-62 NSCLC = tested on: HOP-62 NSCLC
NCI-H460 lung = tested on: NCI-H460 lung
HOP-92 NSCLC = tested on: HOP-92 NSCLC
NCI-H522 lung = tested on: NCI-H522 lung
A549/ATCC NSCLC = tested on: A549/ATCC NSCLC
786-0 renal = tested on: 786-0 renal
COLO 205 colon = tested on: COLO 205 colon

SMILES	growth (NCI-H23 lung) [%]	growth (NCI-H226 lung) [%]	growth (NCI-H322M lung) [%]	growth (HOP-62 NSCLC) [%]	growth (NCI-H460 lung) [%]	growth (HOP-92 NSCLC)	growth (NCI-H522 lung)	growth (A549/ATCC NSCLC) [%]	growth (786-0 renal) [%]	growth (COLO 205 colon) [%]
O=C(CSc1nc(-c2ccccc2)cc(=O)[nH]1)Nc1nc(-c2ccccc2)cs1	84.3	76.2	93.4	109	106	72.5%	74.4%	95.3	103	115
CCCCCCCCCCCCCCCCCCOc1ccccc1CC(=O)NCC[N+]1(C)CCCCC1	62.5	74.2	62.7	59	41.9	19.9%	32.7%	51.2	74.2	23.6
CC1(C)CC[C@]2(C(=O)N[C@H](CO)Cc3ccccc3)CC[C@]3(C)C(=CC[C@@H]4[C@@]5(C)CCCNC(C)(C)[C@@H]5CC[C@]43C)[C@@H]2C1	104	91.1	95.3	89	78.3	26.4%	96.8%	89.8	65.5	77.8
Cc1nc2c(=O)nc3s/c(=C\c4ccco4)c(=O)n3c2nc1C	96.8	97	93.5	94.8	101	85.8%	85.1%	81.2	97.1	116
S=c1nc2oc(-c3ccccc3)c(-c3ccccc3)c2c(/N=C\c2ccco2)[nH]1	88.2	102	105	82.5	115	92.4%	86.1%	95.3	97	120
COc1ccc(C#Cc2ccc(=O)oc2-c2cc(OC)c(OC)c(OC)c2)cc1O	45.7	71.3	49.7	28.6	15.3	48.4%	20.6%	42.6	54.3	69.4
O=C(Nc1ccccc1O)c1ccc(CNC(=O)c2ccsc2Nc2ccnc(C(F)(F)F)c2)cc1	13.5	38.3	46.1	47.6	26	-2.27% (active)	-24% (active)	27.6	42.8	47.3
